Only some compounds are listed: those with a hit (about 5.4% of all), similar ones and a draw of the others.
Six1-Eya2 blk: qHTS Assay for Inhibitors of the Six1/Eya2 Interaction. Homeobox protein SIX1 (Homo sapiens) + Protein phosphatase EYA2 (Homo sapiens), …. AlphaScreen GST-Six1/His-Eya2 binding, biochemical; active compounds read low. activity change, % (concentration not given with the values). hit rate 0.56% among 360,000. AID 651725, 2012; in the data active means activity change below about -65%; inconclusive means mostly about -30% to -63%; further: on the % scale 0 is the no-effect control and ±100 the full control effect
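Homogeneous AlphaScreen proximity assay pairing GST-Six1 with His-tagged Eya2 (added as 5X mix: 250 nM and 500 nM) in 50 mM Tris pH 8.0, 300 mM NaCl, 1 mM TCEP. Glutathione donor and nickel acceptor beads; 1 h, 37 °C, dark.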
p53 reactivation: qHTS assay for re-activators of p53 using a Luc reporter | H1299 p53-A138V BP100-luciferase reporter, luminescence, 24 h | Potency, µM (top dose mostly 92.2 µM), inactives show at the highest dose activity change, positive = activation, most hits filed as activators | hit rate 0.063% among 320,000 | AID 504706, 2011; further: potency means the concentration at half of the fitted maximal effect; % of control where 0% means no effect; nearly all actives have a fitted effect of over 45% in size
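p53-null H1299 cells stably carrying temperature-sensitive p53-A138V and a BP100-luciferase reporter were pinned with compounds (4-point, 1:5 series) and held 24 hrs at 37 deg C. Luminescence was read 10 min after detection reagent.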
VP16 counter: VP16 counterscreen qHTS for inhibitors of ROR gamma transcriptional activity | Drosophila S2 Gal4-VP16 UAS-luciferase, luminescence, 20 h | Potency, µM (doses to about 53.6 µM), inactives show at the highest dose activity, negative = inhibition, actives largely listed as inhibitors | hit rate 3.5% among 310,000 | AID 2546, 2010;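 further: Gal4-VP16 expression switched on by copper sulfate through the metallothionein promoter; potency means the concentration at half of the fitted maximal effect; on the % scale 0 is the no-effect control and ±100 the full control effect; nearly all actives have a fitted effect of over 50% in size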
RORg inh: qHTS for inhibitors of ROR gamma transcriptional activity; Nuclear receptor ROR-gamma (Mus musculus), P51450; Drosophila S2 Gal4-RORgamma UAS-luciferase reporter, 20 h; AID 2551, 2010; Potency, µM (top dose mostly 53.6 µM), without a hit: at the top dose activity change, negative = inhibition, actives largely listed as inhibitors; hit rate 5.4% among 310,000; further: potency means the concentration at half of the fitted maximal effect; on the % scale 0 is the no-effect control and ±100 the full control effect; nearly all actives have a fitted effect of over 60% in size
Target sequence (P51450 whole entry, looked up, the tested form may be a part): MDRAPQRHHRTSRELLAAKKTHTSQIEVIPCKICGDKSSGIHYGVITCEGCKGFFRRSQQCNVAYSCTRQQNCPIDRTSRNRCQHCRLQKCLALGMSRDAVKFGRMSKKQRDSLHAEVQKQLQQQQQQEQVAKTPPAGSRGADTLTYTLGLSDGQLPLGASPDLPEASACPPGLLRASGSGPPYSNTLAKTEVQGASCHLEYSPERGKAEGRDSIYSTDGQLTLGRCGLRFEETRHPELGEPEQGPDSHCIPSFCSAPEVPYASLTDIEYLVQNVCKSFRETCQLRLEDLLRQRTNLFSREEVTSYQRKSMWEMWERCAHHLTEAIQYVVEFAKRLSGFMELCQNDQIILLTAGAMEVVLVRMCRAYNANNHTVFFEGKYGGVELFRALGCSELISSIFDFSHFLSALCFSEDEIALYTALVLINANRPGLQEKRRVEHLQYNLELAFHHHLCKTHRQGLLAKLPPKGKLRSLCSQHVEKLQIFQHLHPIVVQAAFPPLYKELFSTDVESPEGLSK
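Schneider cells (Drosophila), stable Gal4 DBD–ROR gamma + UAS-luc; 1 hr cmpd preincubation; Cu2+ induction 700 uM final; 20 hr ambient; luminescence.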
CtBP-E1A inh: qHTS Assay for Inhibitors of the CtBP/E1A Interaction; CtBP / adenovirus E1A interaction (AlphaScreen); AlphaScreen GST-E1A/His-CtBP binding, 1536-well; active compounds read low; activity change, % (no concentration beside the values); hit rate 0.49% among 340,000; in the data active means activity change below about -65%; inconclusive means mostly about -30% to -63%; further: on the % scale 0 is the no-effect control and ±100 the full control effect
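Protein mix (5X: 125 nM each GST-E1A, His-CtBP) was incubated with pinned compound 2 h at 37 deg C in dark, in 50 mM Tris pH 8.0 buffer with 300 mM NaCl. Glutathione donor and nickel acceptor beads followed; AlphaScreen signal read after 1 h.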
The depositor's hits bear a star; ? = inconclusive; / = not tested or not shown; [ ] = remark or other dose. Unless noted, the call rests on the fitted dose curve; in most records, active means well fitted curve in the direction sought with a large enough effect; inconclusive means small, poorly fitted or top-dose-only effect, or another doubt; inactive means no such curve, though single readings can be large; an effect the other way counts as inactive or inconclusive.

SMILES	Six1-Eya2 blk	p53 reactivation	VP16 counter	RORg inh	CtBP-E1A inh
CNC(=S)NCCc1ccc(OC)cc1	14	16%	6%	?	3
Cn1c(CCNC(=O)c2ccco2)nc2cc(NC(=O)c3ccco3)ccc21	3	14%	-7%	1%	5
CC(C)(C)OC(=O)CNC(=O)c1nc[nH]c1C(=O)NCC(=O)OC(C)(C)C	-7	4%	-10%	-24%	-22
CC(C)(C)c1nnc(NC(=O)COc2ccc3c(c2)OCO3)s1	9	?	/	/	-4
Cc1oc2c(c1C(=O)N1CCC(C)CC1)C(=O)c1ccccc1C2=O	10	-20%	?	7.9µM*	-11
S=C(Nc1ccccc1Oc1ccccc1)NC1CCCC1	-2	-4%	7.1µM*	3.2µM*	/
O=C(N/N=C/c1ccc([N+](=O)[O-])s1)c1ccccc1	-11	-6%	1.3µM*	0.79µM*	-6
Cc1[nH]n(-c2ccccc2)c(=O)c1C=NCCc1ccccc1	9	12%	6%	-10%	/
Cc1cc(Br)c(OCc2ccc(C(=O)N/N=C3\CC4CC=CC34)cc2)c(Br)c1 (stereo not drawn)	2	-14%	?	7.9µM*	6
COCC(=O)N1CCC2(CCN(Cc3ccccc3)CC2)CC1	/	/	-12%	-15%	/
COc1cccc(Cn2c(=O)c(C)nc3cnc(N(C)C)nc32)c1	/	/	-2%	-19%	/
CNC(=S)N/N=C/c1c(C)nn(-c2ccc(F)cc2)c1Cl	-6	7%	7.1µM*	2.8µM*	-3
S=c1[nH]cnc2sc(Nc3ccccc3)nc12	?	0%	2.5µM*	1µM*	/
Cc1ccccc1C(=O)NC(C(=O)Nc1nc2c(s1)CCCC2)C(C)C (stereo not drawn)	-4	11%	20µM*	?	-3
Cc1ccc(N2NC3(CCN(C(N)=O)CC3)NC2=O)cc1	-6	5%	4%	1%	2
COC(=O)CSc1nnc2n(-c3ccc(OC)cc3)c(=O)c3c4c(sc3n12)CCCCC4	-1	0%	1%	0%	1
CN(C)c1ccc(N=Nc2ccccc2C(=O)OCC(=O)NCC2CCCCC2)cc1	-74*	?	-7%	6%	-68*
O=C1C2C3c4ccccc4C(c4ccccc43)C2C(=O)N1Cc1ccccn1 (stereo not drawn)	-4	1%	-4%[10 µM]	-37%	6
Cc1cnc(CNc2ncncc2-c2ccoc2)cn1	/	/	3%	4%	/
Cc1cccc(/C(N)=N/OC(=O)c2ccc3c(c2)OCO3)c1	-4	?	?	10µM*	9
CNC(=O)CC12CC3CC(CC(C3)C1)C2	6	1%	-9%	-26%	1
Cc1nc(SC(C(=O)c2ccccc2)c2ccccc2)nc2ccccc12 (stereo not drawn)	1	7%	3%	-6%	5
O=C(Nc1ccccn1)C1(c2ccccc2)CCCC1	5	8%	20µM*	-12%	8
O=c1onc2cnc3ccccc3n12	/	/	10%	-33%	/
CCCNC(=O)C1(C)CCCN(Cc2ccc(Oc3ccccc3)cc2)C1 (stereo not drawn)	15	/	/	/	-24
SMILES	Six1-Eya2 blk	p53 reactivation	VP16 counter	RORg inh	CtBP-E1A inh
CC(OC(=O)CCCSc1nc2ccccc2s1)C(=O)NC(N)=O (stereo not drawn)	-1	-2%	4µM*	4.5µM*	-1
C/C(=N/NC(=O)c1ccc(C(C)(C)C)cc1)c1ccccn1	-88*	/	/	/	-1
N#CCCN(Cc1cccnc1)C(=S)NC(=O)c1ccc(S(=O)(=O)N2CCCC2)cc1	2	1%	?	2.5µM*	1
Cn1c(=O)c2c(nc(N/N=C/c3ccncc3)n2Cc2ccccc2)n(C)c1=O	2	-1%	-16%	2%	0
Cc1ccc(Cl)cc1NC(=S)N(CCN(C)C)C(C)c1ccccn1 (stereo not drawn)	?	16%	0%	10µM*	?
Cc1[nH]c(=S)sc1Cc1ccc(Cl)c(Cl)c1	/	6%	?	16µM*	/
Cc1cc2[nH]c(=O)cc(-c3ccccc3)n2n1	0	-42%	18µM*	11µM*	/
Cc1ccc(C)c(S(=O)(=O)N2CCN(Cc3ccc(O)c4ncccc34)CC2)c1	-79*	15%	3.2µM*	2µM*	-86*
CC(/C=C/c1ccco1)=N\NC(=O)c1cc(Cl)ccc1O	-9	16%	?	8.9µM*	-24
Cc1ccsc1/C=C1\CCc2ccccc2C1=O	10	?	11µM*	?	18
CC1(C)Oc2ccc3ccc(=O)oc3c2C(N2CCCCC2)C1O (stereo not drawn)	1	-3%	9%	39%	2
CC(C)(C)c1ccc(CC(=O)N2CCC2(C)C(=O)NS(=O)(=O)c2ccccc2)cc1 (stereo not drawn)	15	/	/	/	1
O=C(OCc1ccccc1)N1CCC2CC1c1cc(/C=C/CCCSc3ncccn3)ccc12 (stereo not drawn)	7	/	/	/	0
c1ccc(Cn2nnc3c(NCC4CCCO4)ncnc32)cc1 (stereo not drawn)	3	?	-16%	?	4
CCC(Sc1ccc2nnc(-c3ccc(F)cc3)n2n1)C(=O)OC (stereo not drawn)	-9	-7%	0%	20µM*	12
CN(C)c1ccc(C=c2c3ccccc3n3c2c2ccccc2[n+]3C)cc1	-9	/	/	/	12
Cc1ccsc1-c1nc(CN2CCCC2c2ccc(F)cc2)c(C)o1 (stereo not drawn)	0	-1%	-5%	10µM*	2
CCn1nc(C)c(CNC(=O)c2ccc(OC3CCN(Cc4ccccn4)CC3)cc2)c1C	-10	-2%	7.1µM*	-15%	-5
O=C(NNc1nc2cc3c(cc2s1)OCCO3)c1ccc(F)cc1	-2	8%	?	2.8µM*	2
CSc1ncccc1C(=O)N1CCN(S(=O)(=O)c2cc(C)ccc2C)CC1	-4	-3%	-2%	13%	3
O=c1[nH]n2c(=O)c3c([nH]c2c1N=Nc1cccc(C(F)(F)F)c1)CCCC3	?	-13%	?	-24%	-23
O=C(Oc1ccc(Cl)c2cccnc12)c1cccnc1	-93*	/	1µM*	0.89µM*	-82*
CCC(=O)OCCNc1cc(Sc2nc3ccccc3[nH]2)c2nonc2c1[N+](=O)[O-]	-25	-35%	4.5µM*	3.2µM*	-2
CC(C)(C)OC(=O)[C@H](Cc1ccccc1)NC(=O)c1[nH]cnc1C(=O)N[C@@H](Cc1ccccc1)C(=O)OCc1ccccc1	-8	10%	?	7.1µM*	-6
CCN(CC)C(=S)Nc1ccc(OC(F)F)cc1	6	16%	-3%	-11%	2
CCOC(=O)C1CCCN(Cc2nc(CC3CC3)no2)C1 (stereo not drawn)	4	5%	-1%	45%	-1
O=C(NC1CCCC1)c1cccc(S(=O)(=O)N2CCCC2)c1	1	-1%	/	/	1

From PubChem
